Test: changes in parasitized red cell lysis, either direction – P. falciparum Indochina, OD700, 3 h, PSAC antagonist project, primary screen (AID 1156)
Conditions: P. falciparum-infected erythrocytes, osmotic lysis, higher = more signal, called active from +8 up or from −8 down

z-score, inactive:
O=C1O[C@H](c2ccccc2)[C@H](c2ccccc2)N2[C@H]1[C@@H](C(=O)Nc1nc3ccccc3s1)[C@]1(C(=O)Nc3ccc(C#CC4(O)CCCCCC4)cc31)[C@H]2c1ccccc1OCCO 0.602
CCOC(=O)C[C@H]1[C@H](OC(=O)c2ccccc2-c2ccccc2)[C@@H](NC(=O)C2CCCCC2)c2cc(OCCCO)ccc2N1C(=O)Cc1ccc(OC)cc1 0.125
CN(C)CCCNC(=O)[C@@]1(C)c2ccccc2C(=O)N(Cc2ccccc2)[C@H]1c1ccc(CO)cc1 1.32
NC(=O)N1C(=O)C2C(C1=O)C1C=C(CCCO)C2C(c2cccs2)N1Cc1cccc(OC(F)(F)F)c1 (stereo not given) -0.569
COc1ccc(NC(=O)O[C@H]2[C@H](OC(=O)Nc3ccccc3)[C@@H](OC(=O)Nc3ccccc3)[C@@H](OC)O[C@@H]2CO)cc1 0.316

From PubChem BioAssay
